This passage reports Potency, caspase-3 activation and activation results from PubChem BioAssay (NCATS).

Where “and” joins values, the source holds several entries; their conditions need not be identical. Equal entries are not always repeated. Values without a mark were called inactive. Inconclusive results are not listed. Calls of active or inactive are those of the source. Unless noted, the call rests on the fitted dose curve; in most records, active means well fitted curve in the direction sought with a large enough effect; inconclusive means small, poorly fitted or top-dose-only effect, or another doubt; inactive means no such curve, though single readings can be large; an effect the other way counts as inactive or inconclusive.

Test [1] deals with Luciferin 4-monooxygenase (Photinus pyralis) (UniProt P08659). As to the kind of experiment: Biochemical firefly luciferase enzyme assay for NPC (AID 624030).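 Further: purified P. pyralis luciferase at 10 nM with luciferin and ATP substrate; 0% = DMSO and -100% = full luciferase inhibition by PTC124 control; nearly all actives have a fitted effect of over 70% in size.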 In outline:
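Counter-screen for direct inhibition of the luciferase enzyme by approved-drug library compounds, run at 10 nM enzyme in 50 mM Tris acetate (final). Luminescence was read within 5 min of enzyme-buffer addition and normalized to PTC124 versus DMSO (0%).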

Test [2] can be described thus: S16 Schwann cell viability assay (CellTiter-Glo assay) (AID 624031).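 Further: cellular ATP luminescence as a viability measure; plate controls were DMSO-treated cells for no effect and cell-free wells for full effect; nearly all actives have a fitted effect of over 70% in size.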 In outline:
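Untransfected S16 rat Schwann cells; compound 24 h, 37 °C/5% CO2; CellTiter-Glo ATP luminescence. % activity vs no-cell wells and DMSO controls (0%); concentration-effect curves classed by r2, response magnitude, activity.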
(In general: Cellular ATP, detected with luciferase, serves as a proxy for viable cell number.)

In the next test the test system is AA1029. Kind of test: qHTS profiling for inhibitors of Plasmodium falciparum proliferation (AID 504749). Further: nearly all actives have a fitted effect of over 60% in size. Further: potency means the concentration at half of the fitted maximal effect. To be noted: P. falciparum in erythrocytes, SYBR Green DNA, 72 h; series mostly up to 28.7 µM. In outline: (§1)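 Fluorescence of SYBR Green-bound parasite DNA, read at 485/535 nm, served as the growth measure. Infected erythrocytes were cultured with compound 72 h; artemisinin (0.29 uM) and DMSO wells defined the normalization range.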

A further test deals with CP191. The test is described as above. To be noted: P. falciparum in erythrocytes, SYBR Green DNA, 72 h; series mostly up to 28.7 µM. In outline:
as §1

For a further test, the system named is CP260. Described as above. To be noted: P. falciparum in erythrocytes, SYBR Green DNA, 72 h; series mostly up to 28.7 µM. The method, boiled down: as §1
In another test the test system is CP297. Described as above. The settings on record: P. falciparum in erythrocytes, SYBR Green DNA, 72 h; series mostly up to 28.7 µM. In outline:
as §1

The next test deals with CP335. Described as above. To be noted: P. falciparum in erythrocytes, SYBR Green DNA, 72 h; series mostly up to 12.8 µM. The method, boiled down:
as §1

For another test, the system named is Dd2. The description is as above. The settings on record: P. falciparum in erythrocytes, SYBR Green DNA, 72 h; series mostly up to 28.7 µM. The method, boiled down:
as §1

The subject of a further test is ICS. Described as above. To be noted: P. falciparum in erythrocytes, SYBR Green DNA, 72 h; series mostly up to 28.7 µM. In outline: as §1
The next test relates to JCK. The description is as above. The settings on record: P. falciparum in erythrocytes, SYBR Green DNA, 72 h; series mostly up to 28.7 µM. In outline: as §1
The next test deals with TAB165. The test is described as above. The settings on record: P. falciparum in erythrocytes, SYBR Green DNA, 72 h; series mostly up to 28.7 µM. The method, boiled down: as §1
A short description of test [3]: S16 Schwann cell PMP22 intronic element firefly luciferase assay (AID 624032). Further: potency means the concentration at half of the fitted maximal effect; nearly all actives have a fitted effect of over 30% in size. In outline: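 Rat S16 Schwann cells stably carrying a PMP22 intronic element-driven Fluc reporter were seeded overnight, then exposed to compounds for 24 h at 37 °C. Luminescence was normalized to PTC124 (positive control) and DMSO (0% activity).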
The nature of test [4]: Cell Viability - SH-SY5Y (AID 544).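 Further: cells exposed to compound for 40 hours; 0% = DMSO alone and -100% = 100 µM tamoxifen; nearly all actives have a fitted effect of over 55% in size.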 The settings on record: SH-SY5Y neuroblastoma cell viability; viability change, negative = cytotoxic: at 92.2 µM (top of the series). The method, boiled down: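 SH-SY5Y, 1500 cells/well, 5 hr pre-incubation 37 °C; cpd 40 hr 37 °C; CellTiter-Glo 20 min RT; luminescence (ATP) read. qHTS concentration-response, Hill fit → AC50. Tamoxifen, doxorubicin as positive controls.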

A short description of test [5]: Cellular Toxicity (caspase-3) N2a (AID 665).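 Further: compound exposure lasted 16 h at 37 °C before readout.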 The settings on record: N2a cells, luminescence, normalized: DMSO 0%, 10 µM staurosporine 100%; at 92.2 µM (top of the series). The method, boiled down: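 Luminescent Caspase-Glo 3/7 readout in N2a mouse neuroblastoma cells after 16 h compound exposure at 37 °C. Signal scaled to DMSO (basal) and 10 uM staurosporine (100%). Concentration-response fitted with Hill equation for AC50.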

In test [6] the target is Glucocorticoid receptor (Homo sapiens) (UniProt P04150). Kind of test: qHTS assay for small molecule agonists of glucocorticoid receptor signaling (AID 588532; active means well fitted curve in the direction sought with a large enough effect in the signal ratio, with a control signal flat; the % refers to the signal ratio;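 further: 100% = dexamethasone at 0.1 µM and 0% = DMSO only wells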). The settings on record: HeLa MMTV-bla, beta-lactamase ratio, agonist, 18 h; active compounds read high; percent of dexamethasone control, DMSO zero. In outline:
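MMTV-bla HeLa, beta-lactamase reporter; medium with 1% charcoal/dextran-stripped FBS; cpds up to 92 uM, 18 h, 37 C; CCF4 readout 460/530 nm; Hill fit → EC50, efficacy vs 0.1 uM dexamethasone = 100%.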
In general terms: Quantitative high-throughput screening tests each substance at several concentrations.

Test [7] can be described thus: qHTS assay for small molecule disruptors of the mitochondrial membrane potential - 1 hr assay (AID 651754; calls by dose curve; further: on the % scale 0 is the no-effect control and ±100 the full control effect; nearly all actives have a fitted effect of over 35% in size). The method, boiled down: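 Read-out: dye fluorescence at 490 nm ex/535 nm em (monomers) and 540 nm ex/590 nm em (aggregates) in HepG2 cells. Compound exposure 1 hr at 37C, followed by 30 min dye loading.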
The nature of test [8]: qHTS assay for small molecule disruptors of the mitochondrial membrane potential - 5 hr assay (AID 651755; calls by dose curve; further: on the % scale 0 is the no-effect control and ±100 the full control effect; nearly all actives have a fitted effect of over 40% in size). The method, boiled down: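 Seed HepG2 overnight, add compound, incubate 5 hr at 37C and 5% CO2, stain 30 min with Mito-MPS, then measure monomer (490/535 nm) and aggregate (540/590 nm) fluorescence.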
A short description of test [9]: qHTS assay for environmental chemicals that activate the Aryl hydrocarbon Receptor (AhR) signaling pathway (AID 651777). Further: % of control where 0% means no effect; nearly all actives have a fitted effect of over 15% in size. To be noted: 1A2-DRE human hepatoma cells, luciferase, 24 h; activation: active compounds read high. In outline:
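Luminescence read-out: One-Glo added for 30 min at RT after 24 hr compound treatment (37 C, 5% CO2) of human hepatoma cells expressing a DRE/CYP1A2 promoter–luciferase reporter; increased signal indicates AhR activation.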

The nature of test [10]: qHTS assay for small molecule antagonists of the retinoid-related orphan receptor gamma (ROR-gamma) signaling pathway - cell viability counter screen (AID 720652; active means well fitted curve in the direction sought with a large enough effect in the repeat runs; an effect the other way counts as inactive or inconclusive;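 further: CHO reporter cells with doxycycline-induced ROR-gamma expression; compound exposure lasted 16 hr before ATP read; on the % scale 0 is the no-effect control and ±100 the full control effect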). In outline:
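CHO RORE-LUC/TET-ROR line, 1,000 cells/well, 37 C 5% CO2 5 hr; cpd or DMSO + doxycycline induction, 16 hr. CellTiter-Glo, 30 min RT, luminescence = ATP content.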

Test [11] has as its target Cytochrome P450 2D6 (Homo sapiens) (UniProt P10635). As to the kind of experiment: Cytochrome P450 family 2 subfamily D member 6 (CYP2D6) small molecule antagonists: luciferase biochemical (cell-free) qHTS assay (AID 1645840; active means well fitted curve in the direction sought with a large enough effect in the repeat runs; an effect the other way counts as inactive or inconclusive; further: potency means the concentration at half of the fitted maximal effect; nearly all actives have a fitted effect of over 55% in size). In outline:
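P450-Glo CYP2D6 system: proluciferin substrate converted by enzyme to luciferin, read by luminescence proportional to activity. Enzyme-substrate mix with compound 10 min at room temperature, then NADPH regeneration 1 h before detection reagent.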

Luciferin 4-monooxygenase (Photinus pyralis), sequence (P08659 whole entry, looked up): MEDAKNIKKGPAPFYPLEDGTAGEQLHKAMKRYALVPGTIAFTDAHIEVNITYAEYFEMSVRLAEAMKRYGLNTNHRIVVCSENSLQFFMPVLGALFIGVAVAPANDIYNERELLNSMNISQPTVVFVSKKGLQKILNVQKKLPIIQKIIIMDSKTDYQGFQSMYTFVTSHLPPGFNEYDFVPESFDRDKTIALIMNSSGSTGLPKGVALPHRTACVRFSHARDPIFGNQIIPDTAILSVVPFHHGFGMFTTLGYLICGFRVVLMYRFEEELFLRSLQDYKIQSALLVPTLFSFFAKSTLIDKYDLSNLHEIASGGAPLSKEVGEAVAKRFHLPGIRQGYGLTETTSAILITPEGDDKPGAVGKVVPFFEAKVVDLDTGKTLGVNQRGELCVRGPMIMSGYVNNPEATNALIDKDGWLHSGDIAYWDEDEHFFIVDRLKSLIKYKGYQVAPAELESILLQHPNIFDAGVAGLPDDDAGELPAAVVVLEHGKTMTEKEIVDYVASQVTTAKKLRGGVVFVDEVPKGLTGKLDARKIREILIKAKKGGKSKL
Glucocorticoid receptor (Homo sapiens), sequence (P04150 whole entry, looked up): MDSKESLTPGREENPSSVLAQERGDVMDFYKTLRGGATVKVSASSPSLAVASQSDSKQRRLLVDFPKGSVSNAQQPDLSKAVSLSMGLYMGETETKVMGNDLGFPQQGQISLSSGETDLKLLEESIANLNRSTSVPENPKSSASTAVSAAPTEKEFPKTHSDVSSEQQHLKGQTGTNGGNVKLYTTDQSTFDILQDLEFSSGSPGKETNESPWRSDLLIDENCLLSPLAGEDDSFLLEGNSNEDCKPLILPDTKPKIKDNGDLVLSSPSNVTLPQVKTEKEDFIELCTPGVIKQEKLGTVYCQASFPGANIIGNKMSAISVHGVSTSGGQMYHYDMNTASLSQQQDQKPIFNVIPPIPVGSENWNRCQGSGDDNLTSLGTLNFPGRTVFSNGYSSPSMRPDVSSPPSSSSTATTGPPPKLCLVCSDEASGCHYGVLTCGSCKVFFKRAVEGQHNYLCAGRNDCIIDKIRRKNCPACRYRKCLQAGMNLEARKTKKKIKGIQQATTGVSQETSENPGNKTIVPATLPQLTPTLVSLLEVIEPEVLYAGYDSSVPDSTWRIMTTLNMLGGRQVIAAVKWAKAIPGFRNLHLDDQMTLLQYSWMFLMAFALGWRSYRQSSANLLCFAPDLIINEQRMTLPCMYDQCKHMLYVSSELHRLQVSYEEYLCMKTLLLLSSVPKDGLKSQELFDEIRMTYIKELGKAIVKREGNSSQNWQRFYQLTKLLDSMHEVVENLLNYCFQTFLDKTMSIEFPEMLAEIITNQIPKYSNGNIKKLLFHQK
Cytochrome P450 2D6 (Homo sapiens), sequence (P10635 whole entry, looked up): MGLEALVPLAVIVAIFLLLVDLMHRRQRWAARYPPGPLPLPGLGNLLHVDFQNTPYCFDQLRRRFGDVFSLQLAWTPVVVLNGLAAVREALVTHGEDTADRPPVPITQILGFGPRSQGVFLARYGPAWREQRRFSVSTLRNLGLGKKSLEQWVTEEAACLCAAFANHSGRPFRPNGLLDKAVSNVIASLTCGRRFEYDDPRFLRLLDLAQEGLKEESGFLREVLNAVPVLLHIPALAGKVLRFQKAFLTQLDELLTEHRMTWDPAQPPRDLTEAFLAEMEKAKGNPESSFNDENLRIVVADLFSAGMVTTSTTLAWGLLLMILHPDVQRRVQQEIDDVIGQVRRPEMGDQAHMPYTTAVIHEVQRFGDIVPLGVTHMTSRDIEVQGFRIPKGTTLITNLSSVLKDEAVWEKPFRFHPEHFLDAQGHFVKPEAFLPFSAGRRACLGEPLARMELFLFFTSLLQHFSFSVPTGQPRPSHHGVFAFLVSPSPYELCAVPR

In the case of `C[C@]12CC[C@H](O)CC1=CCC1C2CC[C@]2(C)C(=O)CC[C@@H]12` (stereo not given in full), the Potency result (in [1]; in test [2]; with AA1029; in the test on CP191; in the test with CP260; in the test on CP335) was “inactive” throughout. The Potency result in the test on Dd2, with ICS, in the test with JCK and in the test with TAB165 was “inactive” in each case. The Potency in the test on CP297 is 19 µM (active).
For `CC(C)C[C@H]1C(=O)N2CCCC2[C@]2(O)O[C@](NC(=O)[C@@H]3C=C4c5cccc6[nH]c(Br)c(c56)C[C@H]4N(C)C3)(C(C)C)C(=O)N12` (stereo not given in full), the Potency in test [3] is 8.09 µM (active).
Regarding `c1ccc(N=Nc2ccccc2)cc1`, the Potency result in [4], in [7], in test [8] and in [10] was “inactive” each time. Moreover, in test [5], the caspase-3 activation was -2.4%. Moreover, the activation in [6] was 3.39%; in [9] it was -0.472% and 1.23%.
Consider `CC1=NCCc2c1[nH]c1cc(O)ccc21`, for which the Potency in test [11] is 12 µM (active).
